Screens deposited in PubChem BioAssay by National Center for Advancing Translational Sciences (NCATS).
The list is not random: actives were taken first. Their share in the collection is about 0.62%.
IL2 activator: qHTS of IL-2 Activators | IL-2 activation reporter assay, cell-based qHTS; stimulated with anti-CD3/CD4/CD28 beads; in transgenic mouse T cells | activation, % (series mostly up to about 46 µM) | hit rate 0.065% among 360,000 | AID 652025, 2013; in the data active means activation above about 50%; inconclusive means mostly about 30% to 49%; further: 0% is about no effect
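EGFP and DsRed fluorescence is measured by plate cytometry in unstimulated transgenic mouse T cells exposed to compound for 60 minutes, then stimulated 18 hours at 37 degrees C with anti-CD3/anti-CD4 beads plus anti-CD28.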
Epigenetic derep: Quantitative High-Throughput Screen for Regulators of Epigenetic Control | hit rate 0.2% among 280,000 | murine LDR cells, GFP reporter derepression, 30 h | Potency, µM (highest dose often 53.9 µM), for inactives: at the highest dose GFP activation, most hits filed as activators | AID 1865, 2009; further: potency means the concentration at half of the fitted maximal effect; % of control where 0% means no effect; nearly all actives have a fitted effect of over 60% in size
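Readout is the number of GFP-expressing murine LDR cells, counted by cytometry following washing. Cells were treated with compound for 30 h at 37 C; the stably integrated CMV-GFP locus is normally silent.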
PINK1 modulator: A Quantitative High throughput Screen to Identify Chemical Modulators of PINK1 Expression; PINK1 immunofluorescence, high-content cytometry, 24 h; Potency, µM (doses to about 76.6 µM), inactives show at the top dose activation (PINK1 increase), hits mostly activators; hit rate 0.2% among 410,000; AID 624263, 2012; active means well fitted activation curve with a large enough effect; inconclusive means small, poorly fitted or top-dose-only effect; cell line not stated here; further: potency means the concentration at half of the fitted maximal effect; % of control where 0% means no effect; nearly all actives have a fitted effect of over 65% in size
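Cells are seeded, rested 12 hours, then given compound at five concentrations or DMSO for 24 hours. After fixation, blocking and antibody staining, PINK1 amount and mitochondrial localization are scored; CCCP serves as control.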
p53 reactivator: qHTS assay for re-activators of p53 using a Luc reporter. H1299 p53-A138V BP100-luciferase reporter, luminescence, 24 h. Potency, µM (doses to about 92.2 µM), inactives show top-dose activity change, positive = activation, most hits filed as activators. hit rate 0.063% among 320,000; further: potency means the concentration at half of the fitted maximal effect; % of control where 0% means no effect; nearly all actives have a fitted effect of over 45% in size
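H1299 (p53-null), stable ts p53-A138V + BP100-Luc; 1000 cells/well, Opti-MEM/10% FBS; cpd 4 pt, 1:5; 24 h, 37 deg C, 5% CO2; detection reagent 10 min RT; luminescence.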
uPA surface inh: qHTS for Inhibitors of Cell Surface uPA Generation | cell surface uPA generation assay, qHTS | Potency, µM (top dose mostly 38.3 µM), without a hit: at the top dose activity change, negative = inhibition, hits mostly inhibitors | hit rate 0.31% among 330,000 | AID 540303, 2011; active means well fitted inhibition curve with a large enough effect; inconclusive means small, poorly fitted or top-dose-only effect; inactive means no such curve, though single readings can be large or run the other way; tested in mouse RAW 264.7 cells; further: potency means the concentration at half of the fitted maximal effect; on the % scale 0 is the no-effect control and ±100 the full control effect; nearly all actives have a fitted effect of over 55% in size
miR-21 reporter: qHTS Assay for Modulators of miRNAs and/orActivators of miR-21. 340,000 tested, under 10 active. Potency, µM (series often up to 38.3 µM), for inactives: top-dose activity change, positive = activation, usual class: activators. AID 2288, 2010. HeLa miR-21 FLuc reporter, luciferase, 48 h;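 further: % of control where 0% means no effect; miR-21 action dims this reporter so a rising signal means less miR-21 action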
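Luminescence from a firefly luciferase reporter carrying a miR-21 binding site downstream, stably expressed under a CMV promoter in HeLa cells that make miR-21 endogenously, reports miRNA modulation after 48 h compound exposure up to approximately 40uM final.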
The depositor's hits bear a star. Unless noted, the call rests on the fitted dose curve; in most records, active means well fitted curve in the direction sought with a large enough effect; inconclusive means small, poorly fitted or top-dose-only effect, or another doubt; inactive means no such curve, though single readings can be large; an effect the other way counts as inactive or inconclusive.

What do the screens show for `COc1ccc(C2C=C(c3ccc(Cl)cc3)Nc3nc(-c4ccc(Cl)cc4)nn32)cc1` (stereo not drawn)?
Epigenetic derep: 2%; PINK1 modulator: 16µM*; miR-21 reporter: inconclusive

Results for COc1cc(C(=O)Nc2ccc3c(c2)nc(C)n3C)cc(OC)c1OC ?
IL2 activator: 1; PINK1 modulator: 11%; p53 reactivator: 22%; uPA surface inh: 5.6µM*; miR-21 reporter: 7%

How did Cc1ccccc1C(=O)Nc1cccc(NC(=O)c2ccccc2[N+](=O)[O-])c1 do in these assays?
IL2 activator: -3; PINK1 modulator: -1%; uPA surface inh: 4.5µM*; miR-21 reporter: -4%

What do the screens show for `CC1(C)Cc2nc3sc4c(=O)n(CC(=O)NCc5ccco5)cnc4c3cc2CO1`?
IL2 activator: -1; Epigenetic derep: -1%; PINK1 modulator: 11µM*; p53 reactivator: 23%; miR-21 reporter: 0%

Results for O=C(NC1CCCCC1)C(c1ccc(F)cc1)N(Cc1ccco1)C(=O)Cn1nnc2ccccc21 (stereo not drawn) ?
IL2 activator: 1; Epigenetic derep: 0%; PINK1 modulator: 14µM*; p53 reactivator: 9%; uPA surface inh: -11%; miR-21 reporter: 0%

How did CC[n+]1ccc(/C=C/c2c[nH]c3ccccc23)cc1 do in these assays?
IL2 activator: 211*; PINK1 modulator: 25µM*; p53 reactivator: -2%; uPA surface inh: inconclusive; miR-21 reporter: 27%

Results for CCOC(=O)c1cn(-c2c(Cl)cccc2Cl)c2cc(Cl)c([N+](=O)[O-])cc2c1=O ?
IL2 activator: -4; Epigenetic derep: -1%; PINK1 modulator: -2%; p53 reactivator: -1%; uPA surface inh: 8.9µM*; miR-21 reporter: -8%

Results for COC(=O)c1cn([C@@H]2C[C@@H](C(=O)Nc3cccc(SC)c3)N(C3CCCCCC3)C2)nn1 ?
PINK1 modulator: 1%

What do the screens show for `Cc1ccc([N+](=O)[O-])c(C)[n+]1C`?
IL2 activator: -1; Epigenetic derep: -1%; PINK1 modulator: -2%; p53 reactivator: 10%; uPA surface inh: -29%; miR-21 reporter: 10%

How did CC[n+]1ccc(/C=C2\Sc3ccccc3N2CCCS(=O)(=O)[O-])c2ccccc21 do in these assays?
IL2 activator: 10; Epigenetic derep: 2%; PINK1 modulator: -2%; p53 reactivator: -1%; uPA surface inh: -4%; miR-21 reporter: -2%

How did COc1cc(Cl)c(CN2CCOc3ccc(CN4CCCCC4CO)cc3C2)cc1OC (stereo not drawn) do in these assays?
PINK1 modulator: -1%

How did Cc1cc(C(C)(C)C)cc(C)c1C[n+]1ccc2ccccc2c1 do in these assays?
IL2 activator: -6; PINK1 modulator: 45µM*; p53 reactivator: -8%; uPA surface inh: 4.5µM*; miR-21 reporter: inconclusive

How did O=C(O)c1ccc2nc(-c3cc4cccc(O)c4oc3=O)[nH]c2c1 do in these assays?
Epigenetic derep: -1%; PINK1 modulator: 1%; miR-21 reporter: inconclusive

What do the screens show for `CC(C)(C)NC(=S)N/N=C\c1ccc(-c2ccc([N+](=O)[O-])cc2)o1`?
IL2 activator: 4; Epigenetic derep: 13µM*; PINK1 modulator: 10%; p53 reactivator: inconclusive; uPA surface inh: -3%; miR-21 reporter: -25%

How did O=C(/C=C/c1ccc(O)c(O)c1)OCCc1ccccc1 do in these assays?
IL2 activator: 0; Epigenetic derep: 0%; PINK1 modulator: 8%; uPA surface inh: 0.89µM*

What do the screens show for `C=CCc1cccc2cc(-c3nc4ccc(C)cc4[nH]3)c(=O)oc12`?
Epigenetic derep: 4µM*; PINK1 modulator: -1%; miR-21 reporter: -49%

What do the screens show for `COc1cccc(-n2c(SC)nnc2C2CCN(Cc3cccc(OC)c3O)CC2)c1`?
PINK1 modulator: 1%

How did Cc1ccc(NCc2ccc(O)c3ncccc23)cc1 do in these assays?
IL2 activator: 0; Epigenetic derep: -1%; PINK1 modulator: -1%; p53 reactivator: 2%; uPA surface inh: 2%; miR-21 reporter: -4%

Results for Cc1cc(C)nc(/N=C(\N)Nc2ccc(OCc3ccccc3)cc2)n1 ?
IL2 activator: -1; Epigenetic derep: 0%; PINK1 modulator: inconclusive; p53 reactivator: 1%; uPA surface inh: -12%; miR-21 reporter: 30%

Results for O=C(c1ccc(Cl)cc1)C(CN1CCCC1)c1ccccc1 (stereo not drawn) ?
IL2 activator: -1; PINK1 modulator: -2%; p53 reactivator: -14%; uPA surface inh: 5µM*; miR-21 reporter: inconclusive

What do the screens show for `c1ccc(CCNc2ncnc3c2nnn3Cc2ccccc2)cc1`?
IL2 activator: 0; Epigenetic derep: -1%; PINK1 modulator: 11µM*; p53 reactivator: 6%; uPA surface inh: 4%; miR-21 reporter: -7%

What do the screens show for `CCN(CC)c1ccc(/C=C/c2cccc[n+]2C)c(OC)c1`?
IL2 activator: 7; PINK1 modulator: 10µM*; p53 reactivator: -4%; uPA surface inh: -18%; miR-21 reporter: inconclusive

How did O=c1c(Cl)c2oc3ccccc3nc-2c2ccccc12 do in these assays?
IL2 activator: 22; Epigenetic derep: 22µM*; PINK1 modulator: inconclusive; p53 reactivator: 1%; uPA surface inh: -6%; miR-21 reporter: -10%

Results for COc1ccc2c(Cl)c(C(=O)N/N=C/c3ccc4c(c3)OCO4)sc2c1 ?
IL2 activator: 1; Epigenetic derep: 7%; PINK1 modulator: 2%; p53 reactivator: 0%; uPA surface inh: -3%; miR-21 reporter: 0%

What do the screens show for `CCOc1ccc(N(CC(=O)Nc2ccccc2OCC)S(=O)(=O)c2c(C)noc2C)cc1`?
IL2 activator: 0; PINK1 modulator: 7%; p53 reactivator: 10%; uPA surface inh: 1.3µM*; miR-21 reporter: 23%

How did Cc1cc(C(=O)N2CCOc3ccc(CN4CCC(Oc5cccnc5)CC4)cc3C2)c(C)o1 do in these assays?
PINK1 modulator: 1%
